# Records with an inconclusive call do not appear. For part of these data: Potency and affinity values are given separately. Calls of active or inactive are those of the source.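 Rule for the calls, unless noted: active = luciferase signal above three times the same-plate solvent-only control wells; inactive = the rest.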
# Legend:
# [1] = inhibitors of Cryptococcus chitosan production, flow cytometry, Cibacron Brilliant Red staining (AID 1347148; call rule not given here;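 note: compound exposure lasted three days at 37 degrees C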); conditions: Cryptococcus neoformans chitosan, stronger effect = lower value; at 10 µM unless noted
# [2] = survival rescue of mitochondrial mutant cells in low glucose, primary screen, MELAS cybrids, Rieske KO mouse fibroblasts, CellTiter-Glo (AID 1508586;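 active = mean z-score across replicates of 1.96 or higher in either the MELAS or the Rieske mutant cell line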;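 note: z relative to plate mean and SD of compound and empty wells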)
# [3] = target: NAD(+) hydrolase SARM1 (Homo sapiens) (UniProt Q6SZW1); test: SARM1 TIR NADase inhibitors, cell lysate, NAD-Glo luminescence (AID 1508614;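 active = compound whose remaining NAD level is above about 45 nM, limit read from the data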;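 note: higher remaining NAD means stronger inhibition of SARM1 NADase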); conditions: SAM-TIR HEK293T lysate NADase, at 1 µM, stronger effect = higher value
# [4] = target: Mitogen-activated protein kinase 7 (Homo sapiens) (UniProt Q13164); test: ERK5 transactivation activators in reporter cells, primary screen, cell-based, HTS (AID 1508626); conditions: HeLa Gal4-ERK5 transactivation, 18 h, at 5 µM, stronger effect = higher value;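 note: luciferase driven by Gal4-ERK5 fusion binding five Gal4 sites before minimal TATA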
# [5] = circadian clock period modulators, cell-based, LOPAC library, luminescence reporter (AID 2774; call rule not given here;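 note: values are relative to mean of DMSO wells on each plate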); conditions: circadian reporter cells, at 7 µM, actives lie on both sides
# [6] = target: ATP-dependent translocase ABCB1 (Homo sapiens) (UniProt P08183); test: MDR1 (ABCB1) efflux transporter inhibition, cell-based (AID 377; in the data active = fluorescence slope change above about 50%); conditions: MDR1-expressing cells, fluorescent substrate accumulation slope; stronger effect = higher value; concentration not given here
# [7] = polyglutamine-triggered caspase-3 activation inhibitors, cell-based (AID 1583); conditions: polyglutamine-induced caspase-3 activation, cell assay; stronger effect = higher value;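 tested at 10 µM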
# [8] = suppressors of polyQ aggregation in yeast, 75Q-TubU reporter (AID 1593); conditions: Yeast 75Q polyglutamine aggregation reporter
# [9] = rescue of polyQ-huntingtin neuronal dysfunction in worms, whole organism, C. elegans mechanosensory neurons, N-terminal huntingtin (AID 1599); conditions: touch response, stronger effect = higher value
# [10] = inhibitors of mitochondrial cytochrome c release, biochemical, purified mitochondria (AID 1603); conditions: stronger effect = lower value;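 note: mouse liver mitochondria challenged with calcium chloride; signal normalized to the plate average as 100%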
# [11] = inhibitors of polyQ protein aggregation (AID 1604); conditions: polyglutamine-induced protein aggregation inhibition assay; stronger effect = higher value; tested at 2.5 µM
# [12] = enhancers of glutamate uptake in motor neurons, MN-1 cell line (AID 1612); conditions: MN-1 motor neuron cells, stronger effect = higher value;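 note: tested at 1 µM final; 0% = mean of DMSO vehicle wells on each plate; positive means more glutamate uptake than control and negative means less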
# [13] = reducers of polyQ inclusions in PC12 cells, cell-based, NGF-treated PC12, GFPQ80 (AID 1614); conditions: PC12 NGF-treated GFP-polyQ80 inclusion reduction;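 note: lower means fewer inclusions and 0 means no inclusions at all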
# [14] = suppressors of polyglutamine aggregation in yeast, 75Q-TubH (AID 1616); conditions: S. cerevisiae 75Q-TubH polyglutamine aggregation suppression; stronger effect = higher value
# Chain of Mitogen-activated protein kinase 7 (Homo sapiens) (Q13164 whole entry, looked up, the tested form may be a part): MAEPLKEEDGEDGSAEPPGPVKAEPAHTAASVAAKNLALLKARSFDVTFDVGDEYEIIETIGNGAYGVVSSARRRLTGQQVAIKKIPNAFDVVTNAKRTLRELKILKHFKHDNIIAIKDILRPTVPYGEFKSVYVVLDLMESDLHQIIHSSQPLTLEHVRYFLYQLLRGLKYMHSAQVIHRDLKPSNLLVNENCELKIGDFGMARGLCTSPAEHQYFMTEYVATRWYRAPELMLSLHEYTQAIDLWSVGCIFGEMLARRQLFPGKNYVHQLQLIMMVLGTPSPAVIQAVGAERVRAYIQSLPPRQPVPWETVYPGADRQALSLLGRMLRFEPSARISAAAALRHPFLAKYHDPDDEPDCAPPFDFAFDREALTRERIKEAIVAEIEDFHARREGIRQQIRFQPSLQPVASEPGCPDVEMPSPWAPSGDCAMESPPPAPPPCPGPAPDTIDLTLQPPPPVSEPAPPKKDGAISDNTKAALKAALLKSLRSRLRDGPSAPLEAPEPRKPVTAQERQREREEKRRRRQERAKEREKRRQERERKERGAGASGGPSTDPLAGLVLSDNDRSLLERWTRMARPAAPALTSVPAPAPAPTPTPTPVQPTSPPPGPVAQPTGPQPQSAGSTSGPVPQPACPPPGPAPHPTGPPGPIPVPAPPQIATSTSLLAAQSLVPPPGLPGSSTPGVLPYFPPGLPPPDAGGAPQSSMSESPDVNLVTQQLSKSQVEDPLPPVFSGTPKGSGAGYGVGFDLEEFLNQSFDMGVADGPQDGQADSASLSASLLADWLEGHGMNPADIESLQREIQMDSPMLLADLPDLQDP
# Chain of NAD(+) hydrolase SARM1 (Homo sapiens) (Q6SZW1 whole entry, looked up, the tested form may be a part): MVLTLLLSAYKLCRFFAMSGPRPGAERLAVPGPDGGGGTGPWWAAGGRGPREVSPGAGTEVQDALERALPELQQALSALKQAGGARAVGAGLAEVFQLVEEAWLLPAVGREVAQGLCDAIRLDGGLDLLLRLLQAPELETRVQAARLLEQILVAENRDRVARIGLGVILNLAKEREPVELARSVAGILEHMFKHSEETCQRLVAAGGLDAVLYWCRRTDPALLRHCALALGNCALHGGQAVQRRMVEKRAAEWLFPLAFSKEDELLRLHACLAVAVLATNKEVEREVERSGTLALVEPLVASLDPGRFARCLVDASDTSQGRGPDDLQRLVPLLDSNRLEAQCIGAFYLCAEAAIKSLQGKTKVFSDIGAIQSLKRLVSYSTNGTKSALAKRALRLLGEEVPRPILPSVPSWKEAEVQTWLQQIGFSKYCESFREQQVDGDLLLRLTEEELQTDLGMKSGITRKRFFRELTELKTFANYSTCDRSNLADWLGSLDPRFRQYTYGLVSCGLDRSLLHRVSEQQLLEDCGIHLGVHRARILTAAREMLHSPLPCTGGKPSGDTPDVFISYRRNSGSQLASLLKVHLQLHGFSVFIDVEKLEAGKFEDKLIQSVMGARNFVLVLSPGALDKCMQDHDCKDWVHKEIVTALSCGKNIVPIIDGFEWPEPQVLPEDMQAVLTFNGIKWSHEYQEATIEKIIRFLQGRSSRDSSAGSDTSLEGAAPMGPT
# Chain of ATP-dependent translocase ABCB1 (Homo sapiens) (P08183 whole entry, looked up): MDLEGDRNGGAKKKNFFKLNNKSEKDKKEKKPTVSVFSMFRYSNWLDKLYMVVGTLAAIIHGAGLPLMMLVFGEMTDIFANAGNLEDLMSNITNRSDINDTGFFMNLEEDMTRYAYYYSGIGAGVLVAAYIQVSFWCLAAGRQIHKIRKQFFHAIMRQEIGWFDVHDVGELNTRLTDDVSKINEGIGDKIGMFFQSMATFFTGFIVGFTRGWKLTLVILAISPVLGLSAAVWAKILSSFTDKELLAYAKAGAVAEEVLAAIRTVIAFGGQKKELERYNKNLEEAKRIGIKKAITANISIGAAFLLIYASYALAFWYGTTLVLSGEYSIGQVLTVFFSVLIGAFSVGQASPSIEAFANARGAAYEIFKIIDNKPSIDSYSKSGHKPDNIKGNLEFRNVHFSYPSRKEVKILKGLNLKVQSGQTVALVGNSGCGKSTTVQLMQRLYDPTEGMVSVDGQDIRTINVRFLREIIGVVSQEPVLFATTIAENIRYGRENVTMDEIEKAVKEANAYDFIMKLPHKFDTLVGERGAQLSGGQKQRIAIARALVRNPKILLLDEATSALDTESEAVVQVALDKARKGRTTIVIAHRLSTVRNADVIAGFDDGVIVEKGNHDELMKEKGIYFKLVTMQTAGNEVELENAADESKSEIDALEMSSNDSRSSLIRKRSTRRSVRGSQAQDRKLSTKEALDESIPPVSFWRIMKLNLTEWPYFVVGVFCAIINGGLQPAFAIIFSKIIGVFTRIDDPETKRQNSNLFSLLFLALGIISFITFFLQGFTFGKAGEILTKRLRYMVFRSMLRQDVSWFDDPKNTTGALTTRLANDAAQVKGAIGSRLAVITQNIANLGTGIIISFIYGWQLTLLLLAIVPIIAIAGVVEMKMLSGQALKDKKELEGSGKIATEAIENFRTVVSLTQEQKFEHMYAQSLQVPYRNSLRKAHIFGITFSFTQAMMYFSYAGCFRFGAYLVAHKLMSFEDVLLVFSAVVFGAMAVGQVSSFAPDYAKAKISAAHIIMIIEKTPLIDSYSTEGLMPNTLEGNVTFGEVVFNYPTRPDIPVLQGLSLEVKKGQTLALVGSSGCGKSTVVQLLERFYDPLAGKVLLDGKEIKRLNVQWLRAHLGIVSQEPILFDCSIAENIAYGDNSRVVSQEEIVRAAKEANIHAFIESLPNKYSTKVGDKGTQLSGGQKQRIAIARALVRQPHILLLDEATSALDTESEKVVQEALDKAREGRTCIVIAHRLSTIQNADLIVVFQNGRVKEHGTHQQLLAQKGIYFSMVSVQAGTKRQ
smiles,measurement,setting,value
CNc1ccc2oc(C[C@H]3OC4(CC[C@H]3C)O[C@@H](C(C)C(=O)c3ccc[nH]3)[C@@H](C)C[C@@H]4C)nc2c1C(=O)O (stereo partly specified),fold fluorescence,[1],5.79 [at 95.5 µM] (inactive)
C=C(C)[C@@H]1O[C@@H]2CC[C@]3(C)[C@](O)(CC[C@@H]4[C@H]5OC(C)(C)[C@@H]6C[C@H]7C(=C)Cc8c(Cl)cc9[nH]c(c5c9c8[C@]76O)[C@]43C)[C@@]23O[C@H]3[C@@H]1O,fold fluorescence,[1],6.21 [at 78.8 µM] (inactive)
C=C1C(=O)O[C@H]2C[C@H](C)[C@H]3C=CC(=O)[C@]3(C)[C@H](O)[C@@H]12,fold fluorescence,[1],9.09 [at 190.6 µM] (inactive)
CC(=O)O[C@H]1C[C@H](O[C@H]2[C@@H](O)C[C@H](O[C@H]3[C@@H](O)C[C@H](O[C@H]4CC[C@@]5(C)[C@H](CC[C@@H]6[C@@H]5C[C@@H](O)[C@]5(C)[C@@H](C7=CC(=O)OC7)CC[C@]65O)C4)O[C@@H]3C)O[C@@H]2C)O[C@H](C)[C@H]1O[C@@H]1O[C@H](CO)[C@@H](O)[C@H](O)[C@H]1O,z-score,"[2]; MELAS cybrid survival, CellTiter-Glo 48 h, stronger effect = higher value",2.15 (active)
same,z-score,"[2]; Rieske KO mouse fibroblast survival, CellTiter-Glo 72 h",0.322
same,remaining NAD,[3],10 nM (inactive)
same,luciferase signal,[4],44 AU (inactive)
N[C@H]1CCc2cc(O)c(O)cc2C1,fold fluorescence,[1],4.25 [at 279 µM] (inactive)
C#CCN(C)[C@@H](C)Cc1ccccc1,period change,[5],0.185 h (inactive)
same,fold fluorescence,[1],5.04 [at 267 µM] (inactive)
OC[C@@H](O)[C@H]1O[C@@H]2O[C@H](C(Cl)(Cl)Cl)O[C@@H]2[C@H]1O,remaining NAD,[3],10 nM (inactive)
CC(=O)OCC1=C(C(=O)O)N2C(=O)[C@@H](NC(=O)CCCC(N)C(=O)O)[C@H]2SC1 (stereo partly specified),luciferase signal,[4],56 AU (inactive)
COc1ccc(O)c(C(C)(C)C)c1,remaining NAD,[3],10 nM (inactive)
COC(=O)C1=CO[C@@H](C)[C@@H]2CN3CC[C@@]4(C(=O)Nc5ccccc54)[C@H]3C[C@H]12,luciferase signal,[4],32 AU (inactive)
CC(=O)[C@H]1CC[C@H]2[C@@H]3CC[C@@H]4C[C@H](O)CC[C@]4(C)[C@H]3CC[C@]12C,remaining NAD,[3],10 nM (inactive)
COc1cc([C@@H]2c3cc4c(cc3[C@@H](O)[C@H]3COC(=O)[C@H]23)OCO4)cc(OC)c1O,luciferase signal,[4],72 AU (inactive)
C[C@@H]1O[C@@H](O[C@H]2CC[C@]3(C=O)[C@H]4CC[C@]5(C)[C@@H](C6=CC(=O)OC6)CC[C@]5(O)[C@@H]4CC[C@]3(O)C2)[C@H](O)[C@H](O)[C@H]1O,luciferase signal,[4],4 AU (inactive)
CC(=O)O[C@H]1[C@H]2[C@@H](OC(=O)Cc3ccccc3)[C@@H](C)C[C@]2(OC(C)=O)C(=O)/C(C)=C/[C@@H]2[C@H](CC[C@@]13CO3)C2(C)C,luciferase signal,[4],56 AU (inactive)
CC(C)c1cc2c(c(O)c1O)[C@@]1(C(=O)O)CCCC(C)(C)[C@@H]1CC2,luciferase signal,[4],52 AU (inactive)
COC(=O)C1=CO[C@@H](C)[C@@H]2CN3CC[C@@]4(C(=O)Nc5ccccc54)[C@@H]3C[C@H]12,luciferase signal,[4],24 AU (inactive)
CC(=O)[C@H]1CC[C@H]2[C@@H]3CC[C@H]4C[C@H](O)CC[C@]4(C)[C@H]3CC[C@]12C,luciferase signal,[4],24 AU (inactive)
CC(N)C(O)c1ccccc1 (stereo unspecified),fluorescence slope change,[6],4.9% (inactive)
same,inhibition,[7],-49.8%
same,score,[8],1.3
same,rescue above control,[9],-2.3
same,cytochrome c release ratio,[10],0.86
same,inhibition of aggregation,[11],86.1%
same,glutamate uptake change,[12],4.9%
same,inclusion score,[13],2
same,aggregation suppression score,[14],1.78
same,remaining NAD,[3],10 nM (inactive)
CCC(C)C(=O)OC1C[C@@]2(C)[C@H](c3ccoc3)OC(=O)CC23OC2(C)OC34C(OC(=O)C(C)C)[C@@]3(O)[C@@H](OC(=O)C5(C)OC5C)[C@@]5(C)C[C@]3(O)[C@@](C)([C@H]5CC(=O)OC)C14O2 (stereo partly specified),luciferase signal,[4],44 AU (inactive)
CC[C@H]1[C@@H]2C[C@H]3[C@@H]4N(C)c5ccccc5[C@]45C[C@@H]([C@H]2[C@H]5O)N3[C@@H]1O,remaining NAD,[3],10 nM (inactive)
same,luciferase signal,[4],116 AU (inactive)
CC(=O)O[C@@H]1CC[C@@]2(C)[C@@H](CC[C@@H]3[C@@H]2CC[C@]2(C)C(=O)CC[C@@H]32)C1,luciferase signal,[4],28 AU (inactive)
CC(C)[C@@H]1NC(=O)[C@H](C)OC(=O)[C@@H](C(C)C)NC(=O)[C@@H](C(C)C)OC(=O)[C@H](C(C)C)NC(=O)[C@H](C)OC(=O)[C@@H](C(C)C)NC(=O)[C@@H](C(C)C)OC(=O)[C@H](C(C)C)NC(=O)[C@H](C)OC(=O)[C@@H](C(C)C)NC(=O)[C@@H](C(C)C)OC1=O,luciferase signal,[4],36 AU (inactive)
